# According to PubChem BioAssay:
# System: XIP peptide (Xip251-270)
# Assay: compounds binding XIP fragment 251-270 – biochemical, small-molecule microarray, fluorescence 635/667 nm, 0.5 µg/mL protein, primary screen (AID 1183)
# Conditions: fluorescence 635 nm, higher = more signal
row,SMILES,composite z-score
1,COc1ccc(COC(=O)NN=C2C[C@@H](O)[C@@H](O)[C@@H]3[C@@H]4C(=O)N([C@@H](C)c5ccccc5)C(=O)[C@@H]4CC[C@@H]23)cc1,0.0452
2,CCN1C(=O)[C@H]2[C@H]3[C@H](O)[C@H](O)CC(=NNC(=O)OCc4ccccc4)[C@H]3CC[C@H]2C1=O,0.129
3,O=C1[C@H]2[C@H]3[C@H](O)[C@H](O)CC(=NO[C@@H]4O[C@H](CO)[C@@H](O)[C@H](O)[C@H]4O)[C@@H]3CC[C@H]2C(=O)N1C[C@@H]1CCCO1,0.385
4,O=C1C[C@@H](O)[C@@H](O)[C@@H]2[C@@H]3C(=O)N(Cc4ccccc4)C(=O)[C@@H]3CC[C@H]12,0.502
5,C[C@H]1CC[C@H]2C(=O)N[C@H](Cc3ccccc3)C(=O)N2[C@@H]1c1ccccc1,0.647
6,O=C1CCCC=C1C(O)C1CCCCC1 (centres undefined),-0.11
7,CO[C@H]1C[C@@H]2C[C@H](O)CC(CC(=O)O[C@@H](C=CCC(C)C)C[C@@H]3CC[C@H](C)[C@@H](C1)O3)O2,0.142
8,CC(=O)OC[C@H]1O[C@H](CC=NOCC[C@@H]2C=C[C@H](OC(C)=O)[C@@H](COC(C)=O)O2)C=C[C@@H]1OC(C)=O,0.677
9,COC(=O)CC=C[C@@H](C)[C@@H](C=NOC[C@@H](O)COCc1ccco1)NS(=O)(=O)c1ccc(C)cc1,0.239
10,COC(=O)[C@H](C)NC(=O)CCC1CC(OC(=O)NCc2cccc3ccccc23)CC2(CCCC(COC(=O)NCc3cccc(C(F)(F)F)c3)O2)O1 (some centres undefined),0.128
11,COC(=O)C1=C(C)N(Cc2ccccc2)C2=C3C(=O)OCC[C@@H]3[C@@](O)(C(=O)OC)C(=O)N2[C@@H]1c1ccccc1,-0.189
12,COC(=O)CC=C[C@@H](C)[C@@H](C=NOC[C@@H](O)[C@H]1O[C@@H]2OC(C)(C)O[C@@H]2[C@H]1O)OC,-0.0618
13,C#CCCCON=C1C[C@@H](O)[C@@H](O)[C@@H]2[C@@H]3C(=O)N(C[C@@H]4CCCO4)C(=O)[C@@H]3CC[C@H]12,0.317
14,CC(C)[C@@H](OCc1ccccc1)[C@H](C)C=NOC[C@@H](O)[C@H]1O[C@@H]2OC(C)(C)O[C@@H]2[C@H]1O,0.258
15,CCN1C(C)=C(C(=O)OC)[C@@H](c2ccccc2)N2C(=O)[C@](O)(C(=O)OC)CC(C(C)=O)=C12,-0.218
16,COc1cccc([C@H](O)Cn2cc(-c3ccc(CON=C(C)C)cc3)nn2)c1,-0.851
17,COC(=O)CC=C[C@@H](C)[C@@H](C=NOC[C@@H](C)[C@H](OCc1ccccc1)C(C)C)NS(=O)(=O)c1ccc(C)cc1,-0.0132
18,O=C1C2=CC[C@H]3C(=O)N(c4ccc(F)cc4F)C(=O)[C@H]3[C@H]2[C@H](O)[C@@H]2O[C@H]12,0.167
19,CCOC(=O)CCN1C(=O)[C@H]2[C@@H]3C(=CC[C@H]2C1=O)C(=O)[C@H]1O[C@H]1[C@H]3O,-0.465
20,CC(CCN1CCCc2nc(C)c(C)cc21)=NOC[C@@H](O)COCc1ccco1,0.831
21,CC[C@@H](c1ccccc1)n1c(=O)n2n(c1=O)[C@H]1[C@H](O)[C@@H]3O[C@@H]3C(=NOCc3ccccc3)[C@H]1CC2,0.539
22,CCOC(=O)CCN1C(=O)[C@H]2[C@H]3[C@H](O)[C@H](O)CC(=NNC(=O)OCc4ccc(OC)cc4)[C@H]3CC[C@H]2C1=O,0.277
23,CCOC(=O)[C@H](CC(C)C)NC(=O)CCC1CC(OC(=O)NCCc2ccc(F)cc2)CC2(CCCC(COC(=O)NCc3cccc(C(F)(F)F)c3)O2)O1 (some centres undefined),0.575
24,CCO[C@H](c1cc(OC)cc([N+](=O)[O-])c1OC)[C@H](C)[C@@H](OC)[C@H](C)C=CCC(=O)OC,0.0025
25,CCOC(=O)[C@H](Cc1ccccc1)NC(=O)CCC1CC(OC(=O)NCc2cccc3ccccc23)CC2(CCCC(COC(=O)NCC3CCCCC3)O2)O1 (some centres undefined),0.357
26,Cc1ccc(S(=O)(=O)N[C@@H]2COC(=O)CC=C[C@@H](C)[C@H](NS(=O)(=O)c3ccc(C)cc3)COC(=O)[C@H](C)NC(=O)CC=C[C@H]2C)cc1,-0.564
27,CC(C)=NOC(C)CN1CCCCc2nc(C)c(C)cc21 (centres undefined),0.208
28,O=C(NN=C1C[C@@H](O)[C@@H](O)[C@@H]2[C@@H]3C(=O)N(Cc4ccc5c(c4)OCO5)C(=O)[C@@H]3CC[C@@H]12)OCc1ccccc1,0.0195
29,COc1ccc(COC(=O)NN=C2C[C@@H](O)[C@@H](O)[C@@H]3[C@@H]4C(=O)N(C(C)(C)C)C(=O)[C@@H]4CC[C@@H]23)cc1,0.48
